The record followed here is PubChem BioAssay AID2685 (National Center for Advancing Translational Sciences (NCATS), 2010).

“And” between values parts separate entries of the source, which are not always exact repeats. Equal values may be shown once. In all, about 320,000 compounds went through this assay and about 2,100 (0.66%) were called active. Inconclusive results (about 53%) are left out. This is one part of a sample in which actives are shown more often than they occur. Calls follow the shape of the dose curve; as a rule, active = well fitted inhibition curve with a large enough effect in the signal ratio, with a control signal flat (not every such curve was filed as active); inconclusive = small, poorly fitted or top-dose-only effect, or effect the other way, or a change in a side signal; inactive = flat fitted curve, though single readings scatter; the % refers to the signal ratio.
Potency is read from the fitted curve at half-maximal effect.

This test in a line: qHTS Assay for Lipid Storage Modulators in Drosophila S3 Cells.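 As to cell number change: cells counted by Cell Tracker Red CMTPX staining in the red channel.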 As to lipid storage change, negative = inhibition: % is scaled to controls: 0 for no effect and ±100 for the full control effect. The settings on record: BODIPY lipid droplet fluorescence, 18-24 h, cells fed with added oleic acid; cell number change: measured here: cell count max response; series mostly up to 46.1 µM. A digest of the protocol: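 Drosophila S3 cells loaded with oleic acid (400 uM, as added) and compounds at several concentrations; lipid droplets imaged by 488-nm laser-scanning cytometry, 500–530 nm intensity and object ratio to cell channel. Percent activity normalized to 20 uM Triacsin C.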
On the technique in general: Quantitative high-throughput screening tests each substance at several concentrations.
For the compound `CN(C)S(=O)(=O)c1cccc(C(=O)NCCOC(=O)c2cc(F)c(F)cc2Cl)c1`, the Potency entry was “inactive” and the cell number change was 5.13%.
In the case of `CC1(C)Cc2c(cnn2-c2cccc(F)c2)C(NC(=O)CN2CCCC2=O)C1` (stereo not drawn), the Potency entry was “inactive” and the cell number change is -1.15%.
Turning to `N#C/C(=C\c1ccc(Oc2ccc(C(F)(F)F)cc2[N+](=O)[O-])cc1)c1nc2ccccc2[nH]1`, the Potency result is “inactive” and the cell number change was found to be -10.6%.
For `CC(C)NC(=O)[C@]1(C)CCC[C@@]2(C)C3CC[C@@]4(C)C[C@]3(CCC21)CC4=O` (stereo partly drawn), the Potency entry was “inactive” and the cell number change was found to be -16.5%.
Consider `CC(=O)C1=C(O)C(=O)N(CCc2c[nH]c3ccccc23)C1c1cccc(O)c1` (stereo not drawn), for which the Potency is 20.6 µM (active) and the cell number change turned out to be -19.8%.
Consider `COC(=O)CN(n1cnnc1)S(=O)(=O)c1ccccc1Cl`, for which the Potency result was “inactive” and the cell number change was -1.98%.
For the compound `CCCCC1C(=O)CC[C@H]2[C@@H]1CC(=O)[C@@H]2C/C=C\CCCC(=O)O` (stereo partly drawn), the Potency is 9.2 µM (active) and the cell number change was -6.62%.
In the case of `Cc1cc(OCC(=O)NCc2ccncc2)c2c(C)c(C)c(=O)oc2c1`, the Potency entry was “inactive” and the cell number change is 8.73%.
For `CC(C)(Cc1nc2ccccc2[nH]1)C(=O)O` the same measures were 23.1 µM (active) and -19.5%.
As to `COc1ccc(NS(=O)(=O)c2ccc(N3CCN(CCO)CC3)c([N+](=O)[O-])c2)cc1`, the Potency was 10.3 µM (active) and the cell number change was -29.2%.
With `CC1CN(S(=O)(=O)c2cccc(C(=O)Nc3ccccc3N3CCCCC3)c2)CC(C)O1` (stereo not drawn), the Potency was 23.1 µM (active) and the cell number change worked out at -19.1%.
In the same order, the values of `O=C(Cc1ccc(F)cc1)Nc1c(C(=O)N2CCN(c3ncccn3)CC2)oc2ccccc12` are “inactive” and 26.3%.
Turning to `CC(Oc1ccc(C(=O)c2ccccc2)cc1)C(=O)N1CCOCC1` (stereo not drawn), the Potency entry was “inactive”.
On to `O=C(Nc1ccc(F)cc1)c1ccccc1`, for which the Potency entry was “inactive”.
Regarding `CC[C@H](C)[C@H](NC(N)=O)C(=O)Nc1ccc(S(=O)(=O)NC(C)C)cc1`, the Potency result was “inactive” and the cell number change was 3.97%.
As for `CC(=O)N1c2ccc(S(=O)(=O)N3CCCC3)cc2CC1C(=O)NCc1ccc(N(C)C)cc1` (stereo not drawn), the Potency entry was “inactive” and the cell number change is 12.7%.
Take `COc1cc(/C=C(/C(=O)c2cccs2)c2nc3ccccc3[nH]2)ccc1O`: the Potency result was “inactive” and the cell number change is -19%.
Regarding `CCC(C)c1ccccc1NC(=O)c1[nH]c(C)c(C(C)=O)c1C` (stereo not drawn), the Potency entry was “inactive” and the cell number change was -4.58%.
Regarding `CCCSC1=N/C(=C\c2ccc([N+](=O)[O-])o2)C(=O)S1`, the Potency result is “inactive” and the cell number change is 18.4%.
Consider `O=C(Nc1nncs1)c1cccc(S(=O)(=O)N2CCOCC2)c1`, for which the Potency was 23.1 µM (active) and the cell number change turned out to be -2.32%.
In the case of `O=C(NCc1cccnc1)C1CCN(c2ccc(S(=O)(=O)N3CCOCC3)cc2Cl)CC1`, the Potency result was “inactive” and the cell number change stood at 0.843%.
In the same order, the values of `CCn1cc(C(=O)OC)c(=O)c2ccc(C)nc21` are “inactive” and 4.24%.
For `Cc1c2cnn(CC(=O)NCc3ccccn3)c(=O)c2c(C)n1Cc1ccccc1` the same measures were “inactive” and -4.61%.
In the case of `CCC1(C(=O)OC)NC(c2ccco2)C2C(=O)N(c3ccccc3)C(=O)C21` (stereo not drawn), the Potency entry is “inactive” and the cell number change was 5.03%.
In the case of `O=c1[nH]c(=O)c2nnc(N/N=C\c3ccc(O)cc3)nc2[nH]1`, the Potency entry is “inactive” and the cell number change was -0.285%.
Take `C[C@]12C=CC(=O)C=C1CC[C@@H]1[C@@H]2C(=O)C[C@@]2(C)[C@H]1CC[C@]2(O)C(=O)CO`: the Potency result was “inactive”; the cell number change was 21.3% and -3.16%.
On to `CCn1c(=O)c(=O)[nH]c2c(=O)oc3ccc(S(=O)(=O)Nc4ccc(OC)cc4)cc3c21`, for which the Potency was 4.61 µM (active) and the cell number change came out at 1.26%.
For `CCCn1c(NC(=O)c2ccc(C)cc2)nc2ccccc21`, the Potency entry is “inactive”.
As to `Cc1cc(/C=N/Nc2nc(N3CCOCC3)nc(N3CCOCC3)n2)c(C)n1-c1ccccc1`, the Potency result was “inactive” and the cell number change is 2.32%.
In the same order, the values of `CN(Cc1c(F)cccc1Cl)C(=O)CNC(=O)c1cccs1` are “inactive” and -5.78%.
With `Cc1ccc2nc(SCC(=O)N3CCOCC3)[nH]c2c1`, the Potency entry was “inactive” and the cell number change is -6.28%.
In the same order, the values of `O=C(CCCc1ccccc1)NCCc1ccccc1` are “inactive” and 1.1%.
As to `CC(C)c1nc(SCC(=O)N2CCOCC2)c2c(=O)n(C)c(=O)n(C)c2n1`, the cell number change was 5.66% and the lipid storage change, negative = inhibition is 8.15% [at 9.22 µM] (inactive).
`CCOC(=O)N1CCN(C(=O)CCSc2ccc(Cl)cc2)CC1`: the Potency result was “inactive” and the cell number change was -8.05%.
For the compound `Cc1ccc(S(=O)(=O)CCc2nc3ccccc3s2)cc1`, the Potency entry is “inactive” and the cell number change came out at -0.805%.
`CCn1c(=O)c(=O)[nH]c2c(=O)oc3ccc(S(=O)(=O)Nc4ccccc4)cc3c21`: the Potency was 13 µM (active) and the cell number change was found to be -26.4%.
`COc1ccc(OC)c(N=CC2=C(O)CC(C)(C)CC2=O)c1`: the Potency entry was “inactive” and the cell number change is 25.1%.
In the same order, the values of `Cc1c(C(=O)O)sc2nc(CSc3ncc(C(F)(F)F)cc3Cl)[nH]c(=O)c12` are “inactive” and 6.43%.
As for `CCCCOc1ccc(C(=O)N2CCNC(=O)C2CC(=O)OC(C)C)cc1` (stereo not drawn), the Potency result was “inactive” and the cell number change was 7.09%.
Turning to `Cc1cccc(C(=O)O/N=C/c2ccc(Br)cc2)c1`, the Potency entry was “inactive” and the cell number change was 7.42%.
`Cc1ccc(C(=O)C[n+]2cccc(C(N)=O)c2)cc1`: the Potency entry is “inactive” and the cell number change is 8.69%.
Take `CC(=O)c1cccc(OCC(=O)Nc2cc(S(=O)(=O)N3CCOCC3)ccc2N2CCCC2)c1`: the Potency result was “inactive” and the cell number change was determined as -28.5%.
As for `O=[N+]([O-])c1ccc(-c2ccc(S(=O)(=O)N3CCOCC3)cc2)cc1`, the Potency result was “inactive” and the cell number change came to -1.81%.
